Results as given in the supplement of paper PMC8975748.
Structures can show the parent of a compound that is named as a salt.

The compounds below were run on Saccharomyces cerevisiae BY4741 SeMeCo community (assay: z-score of subpopulation abundance vs DMSO median, subpopulation auxotrophic for HL; higher = larger share of this subpopulation than in DMSO controls). Conditions: 10 µM; 24 h; SM minimal medium; subpopulation (auxotrophy): HL.
Description: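 Fluorescent four-plasmid SeMeCo (self-establishing metabolically cooperating S. cerevisiae BY4741 community; plasmids pH-mRuby2, pL-mWasabi, pU-eCFP, pM-TagRFP657) was grown 24 h in minimal SM medium with each Selleck FDA-approved drug at 10 µM in 384-well plates. Cells were fixed and imaged by high-content confocal microscopy. For each auxotrophic subpopulation (and the prototroph), a z-score gives the deviation from the DMSO vehicle-control population median.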

| Structure (SMILES) | z-score of subpopulation abundance |
| --- | --- |
| O=C(O)Cc1ccccc1Nc1c(Cl)cccc1Cl [Diclofenac Sodium] | -0.56 |
| CC/C(=C(/CC)c1ccc(O)cc1)c1ccc(O)cc1 [Diethylstilbestrol] | -0.25 |
| CCCc1nn(C)c2c(=O)[nH]c(-c3cc(S(=O)(=O)N4CCN(C)CC4)ccc3OCC)nc12 [Sildenafil Mesylate] | -0.5 |
| CCN1CCN(C(=O)N[C@@H](C(=O)N[C@@H]2C(=O)N3[C@@H]2SC(C)(C)[C@@H]3C(=O)O)c2ccccc2)C(=O)C1=O [Piperacillin Sodium] | 0.54 |
| CSc1nc2cc(Cl)c(Oc3cccc(Cl)c3Cl)cc2[nH]1 [Triclabendazole] | 3.65 |
| CCC[C@@H]1C[C@@H](C(=O)N[C@@H]([C@H]2O[C@H](SC)[C@H](O)[C@@H](O)[C@H]2O)[C@H](C)Cl)N(C)C1 [Clindamycin HCl] | 0.26 |
| C[C@@H](O)[C@H]1C(=O)N2C(C(=O)O)=C(SCCNC=N)C[C@H]12 [Imipenem] | -0.18 |
| COc1cccc(CCc2ccccc2OCC(CN(C)C)OC(=O)CCC(=O)O)c1 (stereo not given) [Sarpogrelate hydrochloride] | -0.5 |
| Cc1ccc(Sc2ccccc2N2CCNCC2)c(C)c1 | -0.11 |
| O=C(O)c1cc(/N=N/c2ccc(O)c(C(=O)O)c2)ccc1O [Olsalazine Sodium] | -0.76 |
| CC1=C(CC(=O)O)c2cc(F)ccc2/C1=C\c1ccc([S+](C)[O-])cc1 (stereo not given) [Sulindac] | 0.1 |
| Cc1ccc(S(=O)(=O)NC(=O)NN2CC3CCCC3C2)cc1 (stereo not given) [Gliclazide] | 0.12 |
| CCC1(C)CC(=O)NC1=O (stereo not given) [Ethosuximide] | 0.36 |
| CN[C@@H]1[C@H](O[C@H]2[C@H](O[C@H]3[C@H](O)[C@@H](O)[C@H](NC(=N)N)[C@@H](O)[C@@H]3NC(=N)N)O[C@@H](C)[C@]2(O)CO)O[C@@H](CO)[C@H](O)[C@H]1O [Dihydrostreptomycin sulfate] | -0.83 |
| Clc1ccc(COC(Cn2ccnc2)c2ccc(Cl)cc2Cl)c(Cl)c1 (stereo not given) [Miconazole] | 7.22 |
| COc1ccc2[nH]c([S+]([O-])Cc3ncc(C)c(OC)c3C)nc2c1 (stereo not given) [Omeprazole Sodium] | 0.77 |
| COc1ccc(CCN(C)CCCC(C#N)(c2ccc(OC)c(OC)c2)C(C)C)cc1OC (stereo not given) [Verapamil HCl] | 0.26 |
| CO/N=C(\C(=O)N[C@@H]1C(=O)N2C(C(=O)OCOC(=O)C(C)(C)C)=C(/C=C\c3scnc3C)CS[C@H]12)c1csc(N)n1 [Cefditoren Pivoxil] | 1.56 |
| CCOC(=O)C1=C(C)NC(C)=C(C(=O)OCC)C1c1ccccc1/C=C/C(=O)OC(C)(C)C [Lacidipine] | -0.42 |
| CN[C@@H]1[C@H](O)[C@H](NC)[C@H]2O[C@@]3(O)C(=O)C[C@@H](C)O[C@H]3O[C@@H]2[C@H]1O [Spectinomycin 2HCl] | -0.34 |

| Structure (SMILES) | z-score of subpopulation abundance |
| --- | --- |
| COc1ccc(C(=O)NCc2ccc(OCCN(C)C)cc2)cc1OC [Itopride hydrochloride] | -0.33 |
| Nc1nc(O)c2ncn(CCC(CO)CO)c2n1 [Penciclovir] | -0.26 |
| CCCCCOc1ccccc1/C(=C\SC)n1ccnc1 [Neticonazole Hydrochloride] | 4.4 |
| C=C[C@H]1CN2CC[C@H]1C[C@@H]2[C@@H](O)c1ccnc2ccc(OC)cc12 [Quinidine sulfate] | 1.36 |
| CCN(Cc1ccncc1)C(=O)C(CO)c1ccccc1 (stereo not given) [Tropicamide] | 0.16 |
| CC(C)n1c(/C=C/C(O)CC(O)CC(=O)O)c(-c2ccc(F)cc2)c2ccccc21 (stereo not given) [Fluvastatin Sodium] | 7.24 |
| Cc1nc(NC(=O)N2CCC[C@H]2C(N)=O)sc1-c1ccnc(C(C)(C)C(F)(F)F)c1 [Alpelisib (BYL719)] | -0.35 |
| O=C(O)CCC(=O)Nc1ccc(S(=O)(=O)Nc2nccs2)cc1 [Succinylsulfathiazole] | -0.84 |
| CN1CCOC(c2ccccc2)c2ccccc2C1 (stereo not given) [Nefopam HCl] | -0.63 |
| CN(C)CCC=C1c2ccccc2C(C)(C)c2ccccc21 [Melitracen hydrochloride] | -1.23 |
| CN(C)c1cc(NC(=O)CNC(C)(C)C)c(O)c2c1CC1CC3C(N(C)C)C(=O)C(C(N)=O)=C(O)C3(O)C(=O)C1=C2O (stereo not given) [Tigecycline] | -0.79 |
| Cc1ncc([N+](=O)[O-])n1CC(O)CCl (stereo not given) [Ornidazole] | 0.53 |
| Cc1cc(NS(=O)(=O)c2ccc(N)cc2)no1 [Sulfamethoxazole] | 0.5 |
| CCN(CC)CC#CCOC(=O)C(O)(c1ccccc1)C1CCCCC1 (stereo not given) [Oxybutynin chloride] | -0.93 |
| O=C1CN(/N=C/c2ccc(-c3ccc([N+](=O)[O-])cc3)o2)C(=O)N1 [Dantrolene sodium hemiheptahydrate] | 1.61 |
| COc1ccc2cc3[n+](cc2c1OC)CCc1cc2c(cc1-3)OCO2 [Berberine chloride] | 0.31 |
| Nc1nc(N)c2nc(-c3ccccc3)c(N)nc2n1 [Triamterene] | 3.45 |
| N/C(=N\N=C\c1ccc(Cl)cc1)N/N=C/c1ccc(Cl)cc1 [Robenidine Hydrochoride] | 6.84 |
| CC/C=C(\C(=O)N[C@@H]1C(=O)N2C(C(=O)OCOC(=O)C(C)(C)C)=C(COC(N)=O)CS[C@H]12)c1csc(N)n1 [Cefcapene Pivoxil Hydrochloride] | 0.18 |
| NC(=O)c1cnccn1 [Pyrazinamide] | -0.42 |
